Reference: PubChem BioAssay (NCATS)
Unmarked numbers belong to inactive results. Results filed as inconclusive are left out. Active and inactive are the calls of the source. Unless noted, the call rests on the fitted dose curve; in most records, active means well fitted curve in the direction sought with a large enough effect; inconclusive means small, poorly fitted or top-dose-only effect, or another doubt; inactive means no such curve, though single readings can be large; an effect the other way counts as inactive or inconclusive.

molecular target: Mitogen-activated protein kinase 10 (Mus musculus) (UniProt Q61831); experiment: JNK3 AlphaScreen Assay (AID 530; active means well fitted curve in either direction with a large enough effect, not every such curve was filed as active;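 further: kinase came from lysate of stimulated human HepG2 cells; signal reports phosphorylation of biotinylated GST-cJun 1-79 at Ser73 with 10 µM ATP; on the % scale 0 is the no-effect control and ±100 the full control effect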); conditions: JNK3 lysate, c-Jun phosphorylation; series mostly up to 57.1 µM; activity change, negative = inhibition: at the top concentration
Summary of the method: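 Room-temperature AlphaScreen kinase assay; pre-activated HepG2 lysate as JNK3 source, biotin-GST-cJun(1-79) substrate, 10 uM ATP, compound 15 min preincubation.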

Row | Structure (SMILES) | activity change, negative = inhibition [%]
1 | Cc1nc(Nc2ccccc2)c2nc(-c3ccccc3)n(CCCN3CCCCC3C)c2n1 (centres undefined) | -7.31
2 | CCCn1c(C)nc2c(NC(C)CCCN(CC)CC)nc(C)nc21 (centres undefined) | -1.79
3 | CCN(CC)CCCn1c(-c2ccccc2)nc2c(NCc3ccccc3)nc(C)nc21 | -2.63
4 | CCCCNc1nc(C)nc2c1nc(-c1ccccc1)n2CCN(C)C | -8.72
5 | CCCn1c(-c2ccc(F)cc2)nc2c(NC(C)CN(C)C)nc(C)nc21 (centres undefined) | 0.187
6 | CCN(CC)CCCCn1c(-c2ccccc2)nc2c(N3CCOCC3)nc(C)nc21 | 1.59
7 | Cc1nc(N2CCOCC2)c2nc(-c3ccccc3)n(C(C)CN(C)C)c2n1 (centres undefined) | -1.36
8 | CCCn1c(-c2ccc(F)cc2)nc2c(NCCCN(CC)CC)nc(C)nc21 | -5.25
9 | CCN(CC)CCCC(C)n1c(-c2ccccc2)nc2c(NCCOC)nc(C)nc21 (centres undefined) | -2.87
10 | CCCn1c(C)nc2c(N(CCOC)CCOC)nc(C)nc21 | -0.0448
11 | Cc1nc(NC2CCCCC2)c2nc(-c3ccccc3)n(CCCN(C)C)c2n1 | -3.45
12 | CCN(CC)CCCn1c(-c2ccccc2)nc2c(N(CCOC)CCOC)nc(C)nc21 | 1.76
13 | CCCn1c(C)nc2c(N3CCOCC3)nc(C)nc21 | 1.21
14 | COCCN(CCOC)c1nc(C)nc2c1nc(-c1ccccc1)n2CC1CCN(C)CC1 | 0.167
15 | CCN(CC)CCn1c(-c2ccccc2)nc2c(NC3CCCCC3)nc(C)nc21 | -2.87
16 | CCCCNc1nc(C)nc2c1nc(-c1ccccc1)n2CCCCN(CC)CC | -3.6
17 | Cc1nc(NC2CCCCC2)c2nc(-c3ccccc3)n(CCN3CCCCC3)c2n1 | -16.6
18 | CCCn1c(-c2ccc(F)cc2)nc2c(NCCN(CC)CC)nc(C)nc21 | -7.02
19 | CCCn1c(-c2ccc(F)cc2)nc2c(N3CCN(Cc4nc(OC)cc(OC)n4)CC3)nc(C)nc21 | -15.7
20 | CCCn1c(C)nc2c(Nc3ccccc3)nc(C)nc21 | 3.11
21 | CCN(CC)CCCCn1c(-c2ccccc2)nc2c(NC3CCCCC3)nc(C)nc21 | -6.15

molecular target: Cytochrome P450 3A4 (Homo sapiens) (UniProt P08684); experiment: qHTS Assay for Activators of Cytochrome P450 3A4 (AID 885); conditions: recombinant CYP3A4, Luciferin-PPXE luminescence, 60 min; series mostly up to 57.1 µM; activity change, positive = activation: at the top concentration; further: nearly all actives have a fitted effect of over 65% in size
Sequence (P08684 whole entry, looked up): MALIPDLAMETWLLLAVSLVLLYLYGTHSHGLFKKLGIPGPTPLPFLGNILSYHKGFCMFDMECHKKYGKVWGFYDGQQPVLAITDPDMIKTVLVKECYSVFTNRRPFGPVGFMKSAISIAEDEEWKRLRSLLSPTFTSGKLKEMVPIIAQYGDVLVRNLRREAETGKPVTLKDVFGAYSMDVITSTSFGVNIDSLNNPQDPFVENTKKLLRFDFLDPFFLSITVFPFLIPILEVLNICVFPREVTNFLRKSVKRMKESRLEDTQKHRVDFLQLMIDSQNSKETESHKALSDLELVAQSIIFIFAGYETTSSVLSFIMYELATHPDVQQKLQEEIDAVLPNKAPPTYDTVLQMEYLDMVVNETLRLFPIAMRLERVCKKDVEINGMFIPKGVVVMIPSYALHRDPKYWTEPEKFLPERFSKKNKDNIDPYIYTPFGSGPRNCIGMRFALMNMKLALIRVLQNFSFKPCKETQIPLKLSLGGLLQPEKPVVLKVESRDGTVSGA
Summary of the method: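 Human CYP3A4 (20 nM) with Luciferin-PPXE at 25 uM (its KM) in 200 mM KPO4; 10 min compound preincubation, then NADPH regeneration and 60 min reaction at RT. Luciferin read by luminescence; normalized to 57 uM ketoconazole full inhibition.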

Row | Structure (SMILES) | activity change, positive = activation [%]
22 | Cc1nc(Nc2ccccc2)c2nc(-c3ccccc3)n(CCCN3CCCCC3C)c2n1 (centres undefined) | -59.6
23 | CCCn1c(C)nc2c(NC(C)CCCN(CC)CC)nc(C)nc21 (centres undefined) | -30.3
24 | CCN(CC)CCCn1c(-c2ccccc2)nc2c(NCc3ccccc3)nc(C)nc21 | -57.5
25 | CCCCNc1nc(C)nc2c1nc(-c1ccccc1)n2CCN(C)C | -48.8
26 | CCCn1c(-c2ccc(F)cc2)nc2c(NC(C)CN(C)C)nc(C)nc21 (centres undefined) | -45.2
27 | CCN(CC)CCCCn1c(-c2ccccc2)nc2c(N3CCOCC3)nc(C)nc21 | -35.2
28 | Cc1nc(N2CCOCC2)c2nc(-c3ccccc3)n(C(C)CN(C)C)c2n1 (centres undefined) | -43.3
29 | CCCn1c(-c2ccc(F)cc2)nc2c(NCCCN(CC)CC)nc(C)nc21 | -45
30 | CCN(CC)CCCC(C)n1c(-c2ccccc2)nc2c(NCCOC)nc(C)nc21 (centres undefined) | -47.1
31 | CCCn1c(C)nc2c(N(CCOC)CCOC)nc(C)nc21 | -58.6
32 | Cc1nc(NC2CCCCC2)c2nc(-c3ccccc3)n(CCCN(C)C)c2n1 | -34.7
33 | CCN(CC)CCCn1c(-c2ccccc2)nc2c(N(CCOC)CCOC)nc(C)nc21 | -49.2
34 | CCCn1c(C)nc2c(N3CCOCC3)nc(C)nc21 | -30.7
35 | COCCN(CCOC)c1nc(C)nc2c1nc(-c1ccccc1)n2CC1CCN(C)CC1 | -41.1
36 | CCN(CC)CCn1c(-c2ccccc2)nc2c(NC3CCCCC3)nc(C)nc21 | -53.4
37 | CCCCNc1nc(C)nc2c1nc(-c1ccccc1)n2CCCCN(CC)CC | -58.5
38 | Cc1nc(NC2CCCCC2)c2nc(-c3ccccc3)n(CCN3CCCCC3)c2n1 | -105
39 | CCCn1c(-c2ccc(F)cc2)nc2c(NCCN(CC)CC)nc(C)nc21 | -50.1
40 | CCCn1c(-c2ccc(F)cc2)nc2c(N3CCN(Cc4nc(OC)cc(OC)n4)CC3)nc(C)nc21 | -99.3
41 | CCCn1c(C)nc2c(Nc3ccccc3)nc(C)nc21 | -44.6
42 | CCN(CC)CCCCn1c(-c2ccccc2)nc2c(NC3CCCCC3)nc(C)nc21 | -33.6

tested on: not listed separately; experiment: qHTS for Inhibitors of Ubiquitin-specific Protease USP2a Using CHOP2 as the Reporter: K633 Counterscreen (AID 652168); conditions: No-enzyme DiUb K48 IQF substrate fluorescence interference, kinetic; series mostly up to 57.5 µM; activity change, negative = inhibition: at the top concentration; further: % of control where 0% means no effect
Summary of the method: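 Cell-free interference counterscreen without USP2a: compounds pinned into enzyme-free buffer (20 mM Tris pH 8, 2 mM beta-mercaptoethanol, 0.05% Chaps), then DiUb K48-4IQF substrate added (100 nM stock); fluorescence read kinetically, Ex 525/Em 598.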

Row | Structure (SMILES) | activity change, negative = inhibition [%] | outcome
43 | O=C(Nc1ccc(S(=O)(=O)Nc2nccs2)cc1)C1CCC2(CC1)CC2 | -16.1 | –
44 | O=C(Nc1ccc(S(=O)(=O)Nc2nc(-c3ccccc3)cs2)cc1)c1ccc2ccccc2c1 | -6.8 | –
45 | Cc1ccc(-c2cc(C(=O)Nc3cccc(Cl)c3)c3ccccc3n2)cc1C | -22.5 | –
46 | Cc1ccc(S(=O)(=O)Nc2ccccc2C(=O)Nc2nccs2)cc1 | -9.98 | –
47 | Cc1ccc(S(=O)(=O)Nc2cnccc2C(=O)Nc2ccccc2)cc1 | -9.54 | –
48 | Cc1ccc(S(=O)(=O)Nc2cc(F)c(F)cc2C(=O)Nc2nc(-c3ccccc3)cs2)cc1 | -2.93 | –
49 | COc1ccc(NC(=O)c2cc(-c3ccc(C)c(C)c3)nc3ccccc23)cc1 | -22 | –
50 | Cc1ccc(S(=O)(=O)Nc2cnccc2C(=O)Nc2nc(-c3ccncc3)cs2)cc1 | -6.28 | –
51 | Cc1ccc(S(=O)(=O)Nc2cnccc2C(=O)Nc2ccc(N3CCOCC3)cc2)cc1 | 0.15 | –
52 | Cc1ccc(S(=O)(=O)Nc2cnccc2C(=O)Nc2nc(-c3ccc(Cl)c(Cl)c3)cs2)cc1 | -19.1 | –
53 | CC(=O)Nc1ccc(S(=O)(=O)Nc2nccs2)cc1 | – | inactive
54 | O=c1[nH]c(CN2CCOCC2)nc2sc3c(c12)CCCC3 | 1.52 | –
55 | Cc1ccc(S(=O)(=O)Nc2ccccc2C(=O)Nc2nc(-c3ccc(Cl)cc3)cs2)cc1 | -10.5 | –
56 | COc1ccc(C(=O)Nc2nc(-c3ccccc3)cs2)c(OC)c1 | 3.17 | –
57 | O=C(Nc1nc(-c2ccccc2)cs1)c1ccncc1NS(=O)(=O)c1ccc(N2CCCC2=O)cc1 | -14.5 | –
58 | CCS(=O)(=O)N1CCC(C(=O)Nc2ccc(S(=O)(=O)Nc3nccs3)cc2)CC1 | -4.83 | –
59 | Cc1ccc(-c2cc(C(=O)Nc3ccc(C(=O)O)cc3)c3ccccc3n2)cc1C | -16 | –
